This is an account of results in PubChem BioAssay (NCI).

Common to all, as to assay: NCI-60 one-dose screen, 48 h (100 = growth as untreated, 0 = no growth, -100 = all killed)
Assay [1] has as its system SR leukemia. The following applies: 10 µM unless noted.
The subject of assay [2] is RPMI-8226 leukemia. Particulars: 10 µM unless noted.
In assay [3] the test system is OVCAR-8 ovarian. The following applies: 10 µM unless noted.
In assay [4] the test system is OVCAR-5 ovarian. Particulars: 10 µM unless noted.
Assay [5] deals with OVCAR-4 ovarian. Particulars: 10 µM unless noted.
The test system of assay [6] is SK-OV-3 ovarian. The following applies: 10 µM unless noted.
Assay [7] relates to IGROV1 ovarian. The following applies: 10 µM unless noted.
Assay [8] concerns OVCAR-3 ovarian. The following applies: 10 µM unless noted.
The test system of assay [9] is HS 578T breast. Particulars: 10 µM.
The subject of assay [10] is NCI/ADR-RES ovarian. Particulars: 10 µM unless noted.
Assay [11] has as its system T-47D breast. The following applies: 10 µM unless noted.
For assay [12], the system named is BT-549 breast. Particulars: 10 µM unless noted.
Assay [13] concerns MDA-MB-435 melanoma. Particulars: 10 µM unless noted.
Assay [14] has as its system MCF7 breast. Particulars: 10 µM unless noted.
Assay [15] concerns HCT-116 colon. Particulars: 10 µM unless noted.
Assay [16] concerns HCC-2998 colon. Particulars: 10 µM.
The subject of assay [17] is KM12 colon. The following applies: 10 µM unless noted.
The test system of assay [18] is SW-620 colon. The following applies: 10 µM unless noted.

Structures are written as SMILES. The panel holds about 83,000 compounds, 20% with a hit somewhere; the sample as a whole holds those more often.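 Each cell line was grown in a 96-well plate and treated with one concentration of compound for 48 hours. Values below 10 were considered active.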 A number with no mark means an inactive call. Calls of active or inactive are those of the source.

On to `Cc1ccc(NC(=O)NC(=O)CSc2nc3ccccc3nc2C)cc1`, for which the growth is 45.8% in assay [1]; 57.1% in assay [2]; 72.4% in [3]; 100% in assay [4]; 23.3% in assay [5]; 56.2% in assay [6]. Moreover, the growth in assay [7] was 72.2%; in assay [8] it was 97.4%; in assay [9], 97.6%; in assay [10], 40.6%; in assay [11], 40.9%; in assay [12], 59.9%. Besides, the growth in assay [13] was 74.1%; in [14], 52.4%; in assay [15] it was 17.1%; in [16] it was 72.1%; in [17], 76.5%.
With `C=CCC(=O)N[C@H](/C=C/C(=O)O)Cc1ccc(-c2cc(Cl)cc(Cl)c2)cc1`, the growth in assay [1] is 82%; in assay [2] it was 96.6%; in [3] it was 92.7%; in assay [4], 92%; in [5], 98.6%; in assay [6], 87.3%. The growth in [7] was 114%; in [8], 108%; in [9], 97%; in assay [10] it was 107%; in assay [11], 81%; in assay [13], 103%. Also, the growth in [18] was 104%; in assay [14], 92.7%; in assay [15], 82.5%; in [16], 101%.
Regarding `NC(=O)c1n[nH]n2c1nc(=O)c1c3c(sc12)CCCC3`, the growth is 101% in assay [1]; 94.2% in assay [2]; 101% in assay [3]; 111% in [4]; 118% in assay [5]; 105% in [6]. In addition, the growth in [7] is 104%; in assay [8], 107%; in [9] it was 110%; in assay [10], 106%; in [11], 96.2%; in assay [12] it was 98.3%. Moreover, the growth in assay [13] was 117%; in assay [14] it was 92.3%; in [15] it was 104%; in assay [17], 104%.
Take `CCCCCC(=O)OCc1ccc(Cl)c(Cl)c1`: the growth in assay [1] was 97.5%; in [2], 104%; in assay [3] it was 103%; in [4] it was 108%; in [5], 105%; in assay [6], 107%. Besides, the growth in assay [7] is 106%; in [8], 106%; in assay [9] it was 103%; in assay [10], 102%; in assay [11], 105%; in [12], 109%. Besides, the growth is 109% in assay [13], 101% in assay [15], 94.8% in assay [16] and 103% in assay [17].
For `C=CCCCOC1[C@H](OCc2ccccc2)C(OCc2ccccc2)C(OC)O[C@@H]1CNC(=O)c1cccc(I)c1` (some centres undefined), the growth in assay [1] was 26.7%; in assay [2], 8.34% (active); in assay [3], 51.8%; in assay [4], 69%; in [5] it was 22.6%; in assay [6], 45.5%. Also, the growth is 43.2% in assay [7]; 50.1% in assay [8]; 79.7% in assay [9]; 25.9% in assay [10]; 33.4% in assay [11]; 57.5% in [12]. Also, the growth was 44.7% in assay [13], 20.4% in assay [14], 19.8% in assay [15] and 38.5% in assay [17].
Regarding `CC(=O)OC(C(=O)c1ccccc1)c1ccccc1` (centres undefined), the growth is 106% in assay [1]; 105% in assay [2]; 98% in assay [3]; 102% in assay [4]; 97.8% in assay [5]; 94.1% in assay [6]. Further, the growth in [7] is 105%; in [8] it was 121%; in assay [9] it was 125%; in [10] it was 107%; in assay [11], 95.5%; in assay [13], 108%. Moreover, the growth in [18] was 99.3%; in assay [14], 95.8%; in assay [15], 95.8%; in [16], 112%; in assay [17], 101%.
Take `C[N+](C)(CCOC(c1ccccc1)c1ccccc1)CC(=O)OCc1ccccc1`: the growth in [1] is 115%; in assay [2], 111%; in assay [3], 106%; in assay [4], 103%; in assay [5], 93.5%; in [6], 106%. Besides, the growth in assay [7] was 106%; in assay [8] it was 103%; in assay [9], 108%; in [10], 105%; in assay [11], 120%; in assay [13], 97.9%. Moreover, the growth is 108% in assay [18]; 97% in [14]; 105% in assay [15]; 106% in [16]; 99.9% in assay [17].
For `Nc1c2c(c(O)c3c1=C(CO)C=N3)=NCCS2=O` (centres undefined), the growth in assay [1] was 3.82% (active); in [2], 20.7%; in assay [3], -18.8% (active); in assay [4] it was -61.6% (active); in assay [5], -96.7% (active); in assay [6] it was 77%. Further, the growth is -15.2% (active) in assay [7]; -51.5% (active) in assay [8]; 1.72% (active) in [9]; 0.866% (active) in assay [10]; -42.6% (active) in assay [11]; -74.4% (active) in [12]. Besides, the growth is -82.7% (active) in assay [13]; -50.6% (active) in [14]; -49.3% (active) in assay [15]; -87.8% (active) in assay [16]; -27.7% (active) in assay [17].
As to `CN(C)CCn1c(=O)c2c3cc4c(cc3n(CCN(C)C)c2c2ccc(Cl)cc21)OCO4`, the growth was -13.5% (active) in assay [1]; 44.7% in [2]; 31.7% in [3]; 81.4% in assay [4]; 61.3% in assay [5]; 41.3% in [6]. The growth was 38.4% in assay [7]; 83.5% in assay [8]; 84.7% in assay [9]; 31.4% in [10]; 57.2% in [11]; 70.7% in assay [13]. In addition, the growth in assay [18] is -14.7% (active); in assay [14], 21.3%; in [15], -79.4% (active); in [16] it was 81.7%; in [17] it was 45.1%.
